Bioassay records: PubChem, National Center for Advancing Translational Sciences (NCATS)
Rows were chosen to be rich in hits. Some 12% of all compounds tested hit in one or more screens of this group.
Pf growth 96h: P. falciparum growth inhibition at 96 hours; P. falciparum luciferase reporter growth, 96 h; 6.9% of 320,000 active; Potency, µM (titrated, usually from 28.7 µM), without a hit: top-dose activity change, negative = inhibition, usual class: inhibitors; AID 504834; note: % is set by controls: 0 for no effect and ±100 for the full control effect
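Two-generation exposure (96 h) targets delayed-death phenotype. Reporter parasites carrying integrated firefly luciferase, in red cells at 2% hematocrit and 0.05% parasitemia final, kept at 37 C, 5% CO2; luminescence loss indicates inhibition.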
NS1 function inh: blocks influenza NS1 protein function; Potency, µM (highest dose often 46.1 µM), inactives show at the top dose activity, positive = more growth; 0.4% of 270,000 active; AID 2326; calls by dose curve; note: actives are rising curves; nearly all actives have a fitted effect of over 50% in size
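Read-out: OD600 growth recovery of NS1-expressing budding yeast. Cells grown overnight at 30C in -URA glucose medium, washed, resuspended and diluted 1:100 in 2% galactose assay medium, pH 6.0. Same strain lacking NS1 served as positive control.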
AMA1-RON2 inh: AMA1-RON2 (P. falciparum) interaction inhibition; 0.2% of 360,000 active; Potency, µM (top dose mostly 58.2 µM), for the others: top-dose activity change, negative = inhibition, usual class: inhibitors; AID 720542; AlphaScreen AMA1-biotinylated RON2 peptide binding;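 note: 0% = vehicle wells and -100% = peptide control; nearly all actives have a fitted effect of over 45% in size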
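AMA1 (3D7) with his tag at 25 nM final met compounds first, then biotinylated RON2 peptide at 25 nM; detection used donor plus acceptor beads, 10 µg/mL apiece, read by AlphaScreen after 30 min at room temperature.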
HCV inh: blocks hepatitis C virus; Huh7.5.1 HCVcc-Cre infection, luciferase reporter, 44 h; Potency, µM (titrated, usually from 41.8 µM), without a hit: at the top dose activity change, negative = inhibition, most hits filed as inhibitors; 3.4% of 340,000 active; AID 651820; note: % is set by controls: 0 for no effect and ±100 for the full control effect
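Infectious HCV cell culture screen: compound-treated cells (1,000/well, pre-plated 4 h) are infected with HCVcc-Cre at roughly 0.5 moi and grown 44 h. Infection is quantified by luciferase signal after 15 min substrate incubation at room temperature.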
Pf growth 48h: P. falciparum growth inhibition at 48 hours (one generation). P. falciparum luciferase growth in erythrocytes, 48 h. AID 504832. 5.9% of 310,000 active. Potency, µM (top dose mostly 28.7 µM), inactives show at the top dose activity change, negative = inhibition, actives largely listed as inhibitors; note: % is set by controls: 0 for no effect and ±100 for the full control effect
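Read-out is firefly luciferase luminescence from an integrated reporter in P. falciparum, so falling signal marks reduced parasite growth. Infected erythrocytes were at 2% hematocrit and 0.1% parasitemia (final) in Albumax-supplemented RPMI 1640.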
SARS PLpro yeast: SARS-CoV PLP inhibition in yeast; S. cerevisiae expressing SARS-CoV PLpro, growth rescue; Potency, µM (highest dose often 32.9 µM), without a hit: top-dose activity, positive = growth rescue, hits mostly activators; 0.19% of 330,000 active; AID 485353; calls by dose curve; note: 0% is about no effect; nearly all actives have a fitted effect of over 55% in size
* = called active by the depositor; ? = inconclusive; . = no result given; [ ] = another dose, or the depositor's remark. Unless noted, calls come from the whole dose curve; as a rule, active = well fitted curve in the direction sought with a large enough effect; inconclusive = small, poorly fitted or top-dose-only effect, or another doubt; inactive = no such curve, though single readings can be large; an effect the other way counts as inactive or inconclusive. Potency is the fitted concentration of half-maximal effect.

SMILES	Pf growth 96h	NS1 function inh	AMA1-RON2 inh	HCV inh	Pf growth 48h	SARS PLpro yeast
COc1ccc(C(CCNCc2ccc(OC)c(OC)c2)c2ccc(F)cc2)cc1 (centres undefined)	?	-3%	11%	7%	9.3µM*	0%
CCNS(=O)(=O)c1ccc(CCC(=O)Nc2cc(Cl)ccc2Oc2ccccc2)cc1	8.3µM*	?	0%	10µM*	?	-3%
Cc1ccc(NC(=O)CN(C)S(=O)(=O)c2ccc(Cl)s2)c(O)c1	123%	.	0%	-11%	45%	-4%
COc1ccc2c(c1)OC(c1ccccc1)(C(F)(F)F)NC2=O (centres undefined)	?	-6%	6%	19%	2.9µM*	-5%
CCOC(=O)c1c(NC(=O)CSc2nnc3c(Cl)cc(Cl)cn23)sc2c1CCC2	-30%	14%	-7%	?	2%	-10%
CCCCn1c(N)c(N(CC(C)C)C(=O)COc2cc(C)ccc2Cl)c(=O)[nH]c1=O	0%	.	4%	-4%	11%	-2%
Cc1cnc(C(=O)N2CCN(c3ccc(C(F)(F)F)cn3)CC2)cn1	17%	3%	8%	3%	14%	0%
Cc1c(NC(=O)COC(=O)c2ccc(Br)o2)c(=O)n(-c2ccccc2)n1C	2%	-1%	16%	-17%	0%	2%
O=C1NC(c2ccccc2)=C(c2ccc3ccccc3n2)C(c2ccncc2)N1 (centres undefined)	?	-3%	-1%	22%	-3%	1%
O=C(c1ccccc1)N1CCN(C(=O)c2nn3c(C(F)(F)F)cc(-c4ccco4)nc3c2Cl)CC1	0%	0%	-1%	?	?	-3%
O=C(N/N=C/c1cccc(Cl)c1)C(c1ccncc1)N1CCOCC1 (centres undefined)	?	4%	46%	0%	18%	-2%
Cc1cc(NC(=O)CSCC(=O)Nc2cc(C(F)(F)F)ccc2N2CCCCC2)no1	.	.	1%	-25%	.	.
CCCCCC(=O)N1CC2(CC(c3cccc(NC(=O)COc4ccc(Cl)cc4)c3)=NO2)C[C@@H]1C(N)=O (some centres undefined)	13µM*	0%	5%	?	10µM*	5%
O=C(CNC(=O)C1(c2ccccc2)CC1)Nc1ccc(F)c(F)c1	21%	.	-1%	31%	5%	11%
N#C/C(=C\c1c(N2CCOCC2)nc2ccccn2c1=O)S(=O)(=O)c1ccccc1	-23%	-6%	-8%	-4%	0%	2%
O=C(COc1coc(CN2CCN(c3ccccc3)CC2)cc1=O)Nc1ccccc1	?	.	11%	1%	?	-5%
CCCCCCCCCCCCCCCC(=O)OC(C)C	-12%	.	.	.	-4%	.
Fc1ccc(C2=CCN(C(c3cccs3)c3nnnn3CCc3ccccc3)CC2)cc1 (centres undefined)	.	-6%	6%	?	0%	-17%
CC1CCN(C(=O)COc2ccc(S(=O)(=O)N3CCOCC3)cc2)CC1	-11%	.	2%	7%[8.37 µM]	?	4%
COc1ccc(-c2csc(NC(=O)c3cccc(S(=O)(=O)N4CCN(C)CC4)c3)n2)cc1	12µM*	?	-24%	?	?	-2%
CCCOc1ccc(C(=O)NCCC(=O)NCCCC(=O)O)cc1	-23%	4%	-16%	?	1%	-1%
CC(C)(C)CN1C(=O)C(=O)NC[C@@H]1CCCCN	.	.	5%	4%	.	.
CNCCOc1ccccc1OC(C)C	10µM*	9%	-25%	3%	-4%	0%
O=C(Nc1ccc(Cl)cc1)N1CCCN(Cc2ccccc2F)C1	?	-4%	-3%	10µM*	.	0%
CCOc1ccc(S(=O)(=O)NCCC(=O)OCC(=O)NC(=O)c2cccn2C)cc1	.	.	-16%	9%	.	-3%
SMILES	Pf growth 96h	NS1 function inh	AMA1-RON2 inh	HCV inh	Pf growth 48h	SARS PLpro yeast
COc1ccccc1Nc1nc(-c2cccc(N3C(=O)c4ccccc4C3=O)c2)cs1	15µM*	?	-13%[2.32 µM]	1%	6%	?
CCOC(=O)c1c(CSCc2ccccc2)oc2ccc(O)c(CN(C)C)c12	5.9µM*	-1%	-12%	?	5.9µM*	0%
CCOC(=O)CC1C(=O)NCCN1C(=O)c1cc2c(=O)n3ccccc3nc2s1 (centres undefined)	10µM*	-7%	.	.	.	6%
Cn1c(CNC(=O)CCNC(=O)c2ccccc2)cc(=O)n(C)c1=O	42%	-11%	5%	-30%	29%	19%
CN(C)c1ccc(-c2csc(C(C)(O)c3ccc(F)c(F)c3)n2)cc1 (centres undefined)	.	.	20µM*	.	.	.
O=C(NCCc1ccccc1)C1c2ccccc2C(=O)N1Cc1cccs1 (centres undefined)	?	.	5%	-13%	-29%	1%
C=CCNC(=O)C1COc2ccccc2O1 (centres undefined)	54%	0%	8%	14%	34%	0%
CN(Cc1ccccc1)C(=O)c1ccc(NC(=O)Cc2cccc(NC(=O)C3CCN(C(=O)C4CCCC4)CC3)c2)cc1	5.9µM*	.	-4%	-10%	?	-4%
COc1ccccc1/C=C/C1(C(=O)NC2CCCC2)CC(=O)N1c1ccccc1 (centres undefined)	?	-1%	-4%	-26%	?	2%
CC[C@H]1OC(=O)[C@H](C)[C@@H](O[C@H]2C[C@@](C)(OC)[C@@H](O)[C@H](C)O2)C(C)[C@@H](O[C@@H]2O[C@H](C)C[C@H](N(C)C)[C@@H]2O)[C@](C)(OC)C[C@@H](C)C(=O)[C@H](C)[C@@H](O)[C@]1(C)O (some centres undefined)	1.3µM*	.	.	.	13µM*	.
CCC(C)(C)NC(=O)c1cc(S(=O)(=O)N2CCCCC2)ccc1N1CCOCC1	0%	.	4%	9%	?	2%
CCCCn1c(N)c(N(CC(C)C)C(=O)c2cc(-c3ccc(OC)c(OC)c3)nc3ccccc23)c(=O)[nH]c1=O	?	.	-4%	13%	1.3µM*	-1%
Cc1cc(C)cc(N2C(=O)CN(Cc3ccccc3)C2=S)c1	4.7µM*	7%	-7%	0%	15µM*	-2%
COc1ccc(Cl)cc1NC(=O)CCn1cnc2ccccc2c1=O	7%	-6%	1%	11µM*	-13%	-1%
CC(C)CCNC(=O)C(=O)Nc1ccc2c(c1)N(S(=O)(=O)c1cccs1)CCC2	?	.	-14%	?	5.9µM*	-3%
CC(=O)N(Cc1ccc(F)cc1)C1=C(NCCc2ccccc2)C(=O)c2ccccc2C1=O	0.0037µM*	15%	?	10µM*	.	-35%
CN(c1ccccc1)S(=O)(=O)c1ccc(C(=O)NCC(c2ccco2)N2CCCCC2)cc1 (centres undefined)	7.4µM*	.	0%	?	?	-5%
CCCOc1cccc(C2C(C(=O)c3cc4ccccc4o3)=C(O)C(=O)N2c2cc(C)on2)c1 (centres undefined)	3.7µM*	6%	29%	1%	?	?
CCOC(=O)CSC1=Nc2ccccc2C2=NC(CC(=O)NCc3ccc4c(c3)OCO4)C(=O)N12 (centres undefined)	31%	11%	?	3%	4.1µM*	2%
